KDM5B inh = inhibitors of human KDM5B histone demethylase. Q9UGL1. KDM5B demethylase, FDH-coupled NADH fluorescence (FDH is formaldehyde dehydrogenase). Potency, µM (titrated, usually from 57.7 µM), actives largely listed as inhibitors. 220,000 compounds, 2.6% hits. AID 1347165; active = well fitted inhibition curve with a large enough effect; also: nearly all actives have a fitted effect of over 70% in size
Target sequence (Q9UGL1 whole entry, looked up): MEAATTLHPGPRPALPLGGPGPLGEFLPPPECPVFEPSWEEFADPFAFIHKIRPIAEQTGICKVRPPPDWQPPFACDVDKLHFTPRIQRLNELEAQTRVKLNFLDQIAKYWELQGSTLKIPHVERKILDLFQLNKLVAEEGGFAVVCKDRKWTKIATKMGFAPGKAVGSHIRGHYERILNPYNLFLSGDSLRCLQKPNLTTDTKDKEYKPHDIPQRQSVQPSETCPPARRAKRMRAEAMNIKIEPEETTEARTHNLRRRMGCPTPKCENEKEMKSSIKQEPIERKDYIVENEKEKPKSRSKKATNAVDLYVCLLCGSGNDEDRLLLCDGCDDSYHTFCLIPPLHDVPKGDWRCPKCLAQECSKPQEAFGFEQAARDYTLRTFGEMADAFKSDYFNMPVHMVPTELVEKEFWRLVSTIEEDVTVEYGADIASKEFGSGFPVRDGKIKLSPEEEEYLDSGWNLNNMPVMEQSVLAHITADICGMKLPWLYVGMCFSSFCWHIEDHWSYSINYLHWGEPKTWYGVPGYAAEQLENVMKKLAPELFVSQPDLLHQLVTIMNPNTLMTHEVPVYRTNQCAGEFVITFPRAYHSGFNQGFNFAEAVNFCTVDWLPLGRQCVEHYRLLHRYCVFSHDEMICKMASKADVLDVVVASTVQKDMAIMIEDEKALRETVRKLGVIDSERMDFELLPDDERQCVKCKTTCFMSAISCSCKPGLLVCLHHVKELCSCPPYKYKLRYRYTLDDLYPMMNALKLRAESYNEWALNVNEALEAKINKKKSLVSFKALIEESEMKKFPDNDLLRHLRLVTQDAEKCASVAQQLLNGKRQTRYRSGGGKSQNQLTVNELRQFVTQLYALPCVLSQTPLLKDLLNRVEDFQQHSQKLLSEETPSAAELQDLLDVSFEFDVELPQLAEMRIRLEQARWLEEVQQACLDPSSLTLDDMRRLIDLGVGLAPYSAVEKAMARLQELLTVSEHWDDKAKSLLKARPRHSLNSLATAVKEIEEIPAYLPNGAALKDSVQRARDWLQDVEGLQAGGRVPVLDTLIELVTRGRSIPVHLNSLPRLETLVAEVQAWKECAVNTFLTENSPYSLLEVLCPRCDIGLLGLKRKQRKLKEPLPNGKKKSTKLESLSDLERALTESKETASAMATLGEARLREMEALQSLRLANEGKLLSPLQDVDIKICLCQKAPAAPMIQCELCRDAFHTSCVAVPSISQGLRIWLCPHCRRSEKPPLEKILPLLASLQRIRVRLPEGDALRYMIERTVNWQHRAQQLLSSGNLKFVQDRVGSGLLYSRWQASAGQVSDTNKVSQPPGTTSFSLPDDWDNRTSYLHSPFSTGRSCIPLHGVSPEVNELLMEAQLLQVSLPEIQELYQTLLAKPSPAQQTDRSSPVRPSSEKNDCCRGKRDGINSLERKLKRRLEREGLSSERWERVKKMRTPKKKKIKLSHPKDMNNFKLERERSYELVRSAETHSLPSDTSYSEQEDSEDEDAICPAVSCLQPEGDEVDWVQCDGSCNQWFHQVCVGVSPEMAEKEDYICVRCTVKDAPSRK
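Measured: NADH fluorescence change, 30 min, RT. System: KDM5BΔAP 200 nM final, H3K4me3 peptide, α-KG, Fe(II), ascorbate, NAD⁺ plus FDH, pH 7.5 HEPES. Compounds: titrated, 10 min pre-incubation with enzyme.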
Numbers stand for hits. This is one part of a sample in which hits are shown more often than they occur.

`Fc1ccc(NN=C2c3ccccc3-c3ccccc32)c(F)c1` gave KDM5B inh inactive.
For CC(C)c1nc2c(c(-c3ccc(Cl)cc3)n1)CCN(Cc1ccnn1C)CC2 the results were KDM5B inh inactive.
`COc1ccc(CN2CCNc3cc(Nc4ccccc4)ncc3C2)cn1` gave KDM5B inh 32µM.
For Cc1oc(-c2ccccc2)nc1CSc1nc2ccncc2[nH]1 the results were KDM5B inh inactive.
`O=C(Cn1ccc2c(Br)cccc21)NCCCO` gave KDM5B inh inactive.
For Cc1nccn1-c1ccc(NC(=O)C2CCCN(c3ncccc3C#N)C2)cc1 (stereo not drawn) the results were KDM5B inh 28µM.
Cc1ccccc1NCCC(=O)N(C)Cc1ccc(C(=O)NCC(F)(F)F)cc1 was read as KDM5B inh inactive.
Screening Cc1cc2nc(C(=O)Nc3ccc(C(C)C)cc3)c(=O)n(C)c2cc1C returned KDM5B inh inactive.
Screening CC(C)NC(=O)c1nc(-c2cccnc2)c2cnccn12 returned KDM5B inh 35µM.
Screening COC[C@@H]1CCCN1Cc1cc2cc3c(cc2[nH]c1=O)OCO3 returned KDM5B inh 28.2µM.
Screening COC(=O)c1ccc(C2Sc3ccccc3NC3=C2C(=O)c2ccccc23)cc1 (stereo not drawn) returned KDM5B inh inactive.
For CN(C)C(=O)c1ccnc(-c2nnc3ccc(N4CCCCC4)nn23)c1 the results were KDM5B inh inactive.
For c1ccc(Nc2cc3c(cn2)NCCN(Cc2ccc4[nH]ccc4c2)C3)cc1 the results were KDM5B inh 32µM.
`CC1Sc2ccc(C(=O)Nc3nc(-c4ccc(Cl)cc4)cs3)cc2NC1=O` (stereo not drawn) gave KDM5B inh inactive.
For Cc1nc(-c2cccc(NC(=O)c3ccc4[nH]c(C)c(C)c4c3)c2)cs1 the results were KDM5B inh inactive.
`COc1ccc(-c2cc(=O)oc3cc(OCC(=O)NCCN4CCOCC4)ccc23)cc1` gave KDM5B inh inactive.
CC(NC(=O)c1noc(-c2ccc3c(c2)OCO3)n1)c1ccccc1 (stereo not drawn) was read as KDM5B inh inactive.
For CCOC(=O)c1c(C)[nH]c(C(=O)C(C)Nc2ccccc2OC)c1C (stereo not drawn) the results were KDM5B inh inactive.
`CCOC(=O)c1cccc(NC(=O)N2CC[C@@H](CC(=O)NC3CC3)[C@@H](CC)C2)c1` gave KDM5B inh inactive.
CCC1CN(C(=O)c2ccc3nc[nH]c3c2)CCC(=O)N1Cc1ccccc1 (stereo not drawn) was read as KDM5B inh inactive.
`Cc1cc(/C=C/C(=O)c2cccc(Cl)c2)cc(C)c1O` gave KDM5B inh inactive.
CN(C)[C@@H]1C[C@@H](CO)N(Cc2cc(=O)n3c4c(cccc24)CCC3)C1 was read as KDM5B inh 22µM.
`Cc1oc(-c2ccccc2)nc1CC(=O)Nc1ccc(F)cc1F` gave KDM5B inh inactive.
For Cc1cnc(C(=O)NC(c2ccccc2)c2ccccc2)cn1 the results were KDM5B inh inactive.
`COc1ccc(C(C)=O)cc1COC(=O)/C=C/c1cccc(Br)c1` gave KDM5B inh inactive.
`Brc1ccccc1/C=N/Nc1ccc2ccccc2c1` gave KDM5B inh inactive.
Cc1cc(C(=O)NCc2cccnc2)sc1C was read as KDM5B inh inactive.
CCc1ccc(NC(=O)N2CCCC(c3noc(COc4ccccc4)n3)C2)cc1 (stereo not drawn) was read as KDM5B inh inactive.
Screening Cc1ccc(-c2cn3c(n2)CO[C@@H](CNS(C)(=O)=O)C3)cc1 returned KDM5B inh 40µM.
Screening COc1ccc(-c2nnc3n2CCN(C(=O)Nc2ccccc2)C3)cc1 returned KDM5B inh inactive.
For COc1cccc(Nc2ncc(-c3c(C)noc3C)c3c2OCC3)c1 the results were KDM5B inh 35.5µM.
COc1cccc(CNC(=O)c2noc(-c3ccc(C)cc3)n2)c1 was read as KDM5B inh inactive.
For Cc1nnc2n1CCC(NC(=O)c1ccoc1)CC2 (stereo not drawn) the results were KDM5B inh inactive.
`Cc1ccc(C)c(C(=O)N2CCCC(n3cc(-c4nc(C(C)C)no4)nn3)C2)c1` (stereo not drawn) gave KDM5B inh inactive.
`O=C(CCSc1nc(Cl)nc2nc[nH]c12)N1CCN(Cc2ccccc2)CC1` gave KDM5B inh inactive.
For Cn1nc(-c2ccc(OCC(=O)N3CCCCC3)cc2)c2ccccc2c1=O the results were KDM5B inh inactive.
O=c1[nH]c(C2CCCN(Cc3ccccc3C(F)(F)F)C2)nn1-c1ccccc1 (stereo not drawn) was read as KDM5B inh inactive.
For Cc1ccc(S(=O)(=O)Nc2ccc3oc(C)nc3c2)cc1 the results were KDM5B inh inactive.
Screening O=[N+]([O-])c1cc(S(=O)(=O)Nc2ccc(Cl)cc2)ccc1N/N=C/c1ccccc1Cl returned KDM5B inh inactive.
Screening O=C(c1cc(-c2ccc(F)cc2)n[nH]1)N1CCN(c2ncccn2)CC1 returned KDM5B inh inactive.
O=C(c1cccc(Cl)c1)N1CCCC(n2cc(-c3nc(-c4ccccc4)no3)nn2)C1 (stereo not drawn) was read as KDM5B inh inactive.
Cc1ccc(-c2nc(CS(=O)(=O)CC3CCCO3)co2)cc1 (stereo not drawn) was read as KDM5B inh inactive.
For Cn1cc(-c2cn(C)c(=O)n3cc(CNc4ccccc4)nc23)cn1 the results were KDM5B inh inactive.
`FC(F)(F)c1ccc(CCNC(=S)NCCc2ccccc2)cc1` gave KDM5B inh inactive.
For COc1cc(NC2c3ccccc3C(=O)N2c2cccnc2)cc(OC)c1OC (stereo not drawn) the results were KDM5B inh inactive.
O=C(Cc1cccc(F)c1)NCCc1noc(-c2cccnc2)n1 was read as KDM5B inh inactive.
Screening Cc1ccnc(NCCNC(=O)C2CCC(=O)N(CC3CCCCC3)C2)c1 (stereo not drawn) returned KDM5B inh 28.2µM.
`CN(C)C[C@@H]1CN(C)C[C@H]1NC(=O)c1ccccc1C(F)(F)F` gave KDM5B inh inactive.
COc1ccc(-c2nc3cc(C)ccn3c2NC(=O)c2cccc(F)c2)cc1 was read as KDM5B inh inactive.
For COc1ccc(OC)c(CNC(=O)[C@H]2CCC[C@H]2NC(=O)c2cnc(C)cn2)c1 the results were KDM5B inh inactive.
Screening Cc1ccc(C(=O)N2CCCC(n3cc(-c4nc(-c5ccccc5)no4)nn3)C2)cc1 (stereo not drawn) returned KDM5B inh inactive.
`CN1C(=O)Cc2cc(C(=O)NC3CCN(Cc4ccccc4)CC3)ccc21` gave KDM5B inh inactive.
`Cc1ccc2c(=O)cc(C(=O)Nc3cccc(Cl)c3)oc2c1` gave KDM5B inh inactive.
Screening CC(C)C[C@H]1CCC[C@H](CC(C)C)[N+]1(C)C returned KDM5B inh inactive.
COc1ccc(OCC2(C)COc3ccc(C(=O)NCC4CCOCC4)cc3N2)cc1 (stereo not drawn) was read as KDM5B inh 32µM.
CC(C)c1nnc(NC(=O)c2c[nH]c3ccccc3c2=O)s1 was read as KDM5B inh inactive.
For CNC(=O)C1CCCCN1C(=O)Cc1nc(-c2ccccc2)oc1C (stereo not drawn) the results were KDM5B inh inactive.
Screening CCCCCC(C)NC(=O)/C=C/c1ccc(C)cc1 (stereo not drawn) returned KDM5B inh inactive.
Screening COc1cc(OC)cc(-c2onc(C)c2C(=O)NCCC(c2ccccc2)c2ccccc2)c1 returned KDM5B inh 32µM.

Assay outcomes: PubChem, National Center for Advancing Translational Sciences (NCATS)
